Laboratory results reported in PubChem BioAssay.
For some assays here: Entries with a potency or affinity are not part of this list. The source made the active and inactive calls. Unless noted, how the calls were made is not given here.

Key:
[1] = antimalarial activity against Dd2 strain (AID 2302;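 active means growth inhibition above 50% at the single 2 µM test dose, taken to imply half-maximal potency below 2 µM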;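 further: 0% = DMSO untreated growth and 100% = chloroquine plus artemisinin killed control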); details: P. falciparum Dd2 in RBCs, LDH growth readout, 72 h; at 2 µM; active compounds read high
[2] = HepG2 cytotoxicity, primary screen, cytotoxicity control for P. falciparum antimalarial project, cell-based, ATP luminescence (AID 2303;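 active means inhibition above 50%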;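 further: 0% = DMSO wells and 100% = digitonin-killed cells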); details: HepG2 viability, 24-48 h, at 10 µM, active compounds read high
[3] = target: L-lactate dehydrogenase (Plasmodium falciparum (isolate CDC / Honduras)) (UniProt Q27743); assay: PfLDH activity inhibition – cell lysate, 3D7 strain, counter-screen for P. falciparum growth inhibition project (AID 2304);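 further: 0% = vehicle and 100% = reference inhibitor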; details: P. falciparum 3D7 crude extract, LDH APAD/NBT absorbance; at 2 µM; active compounds read high
L-lactate dehydrogenase (Plasmodium falciparum (isolate CDC / Honduras)), sequence (Q27743 whole entry, looked up): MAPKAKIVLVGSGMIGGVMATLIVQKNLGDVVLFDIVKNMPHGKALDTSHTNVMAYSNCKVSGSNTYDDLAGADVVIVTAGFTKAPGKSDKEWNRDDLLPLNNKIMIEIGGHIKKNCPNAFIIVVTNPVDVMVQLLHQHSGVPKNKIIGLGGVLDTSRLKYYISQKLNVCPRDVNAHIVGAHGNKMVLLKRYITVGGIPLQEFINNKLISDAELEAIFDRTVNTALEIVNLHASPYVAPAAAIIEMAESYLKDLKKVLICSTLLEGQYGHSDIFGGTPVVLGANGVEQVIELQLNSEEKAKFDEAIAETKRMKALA

[4] = inhibition of 3D7 malaria parasite growth – strain 3D7 (AID 2306);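 further: 0% = DMSO wells and 100% = chloroquine plus artemisinin control wells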; details: P. falciparum 3D7 erythrocytic growth, LDH absorbance, 72 h; at 2 µM; active compounds read high
[5] = target: Calcium-dependent protein kinase 1 (Plasmodium falciparum (isolate 3D7)) (UniProt P62344); assay: PfCDPK1 kinase inhibitors, biochemical, TCAMS library (AID 1159585; cut-off not given, nearly all actives have IC50 up to about 0.98 µM;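 further: inhibitors leave more ATP so luminescence rises with inhibition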); details: recombinant PfCDPK1, Kinase-Glo ATP depletion luminescence
Calcium-dependent protein kinase 1 (Plasmodium falciparum (isolate 3D7)), sequence (P62344 whole entry, looked up): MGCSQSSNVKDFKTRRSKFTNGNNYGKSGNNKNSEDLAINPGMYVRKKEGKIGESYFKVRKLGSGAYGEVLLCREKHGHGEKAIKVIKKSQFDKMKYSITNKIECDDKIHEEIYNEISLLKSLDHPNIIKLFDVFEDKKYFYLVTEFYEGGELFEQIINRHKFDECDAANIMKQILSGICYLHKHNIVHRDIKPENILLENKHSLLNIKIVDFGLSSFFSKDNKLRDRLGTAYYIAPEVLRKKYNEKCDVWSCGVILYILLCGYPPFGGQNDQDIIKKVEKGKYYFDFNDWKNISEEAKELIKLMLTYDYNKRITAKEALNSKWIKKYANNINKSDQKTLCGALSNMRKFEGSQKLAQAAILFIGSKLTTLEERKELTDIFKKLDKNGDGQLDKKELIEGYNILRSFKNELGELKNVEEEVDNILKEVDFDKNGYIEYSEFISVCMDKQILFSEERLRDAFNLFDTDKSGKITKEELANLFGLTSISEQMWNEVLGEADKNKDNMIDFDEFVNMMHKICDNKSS

[6] = target: Plasmodium falciparum protein kinase 6 (PK6, PF3D7_1337100) (UniProt Q8IDW1); assay: PfPK6 kinase inhibitors, biochemical, TCAMS library (AID 1159586); details: recombinant PfPK6, Kinase-Glo ATP depletion luminescence
Plasmodium falciparum protein kinase 6 (PK6, PF3D7_1337100), sequence (Q8IDW1 1-305): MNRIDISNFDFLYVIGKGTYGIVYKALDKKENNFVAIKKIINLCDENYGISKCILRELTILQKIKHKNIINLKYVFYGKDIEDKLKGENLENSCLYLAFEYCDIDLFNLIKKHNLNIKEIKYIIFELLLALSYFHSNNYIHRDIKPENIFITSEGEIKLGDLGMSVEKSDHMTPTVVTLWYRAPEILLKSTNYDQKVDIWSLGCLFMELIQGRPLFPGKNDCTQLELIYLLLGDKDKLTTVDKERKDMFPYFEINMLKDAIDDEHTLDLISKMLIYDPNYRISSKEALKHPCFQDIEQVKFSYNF

[7] = target: Protein kinase 7 (PK7), Plasmodium falciparum 3D7 (PF3D7_0213400) (UniProt Q7YTF7); assay: inhibition of Plasmodium PK7 catalytic activity – biochemical, TCAMS antimalarial set, Kinase-Glo luminescence (AID 1159587); details: recombinant PfPK7, Kinase-Glo ATP depletion luminescence
Protein kinase 7 (PK7), Plasmodium falciparum 3D7 (PF3D7_0213400), sequence (Q7YTF7 1-343): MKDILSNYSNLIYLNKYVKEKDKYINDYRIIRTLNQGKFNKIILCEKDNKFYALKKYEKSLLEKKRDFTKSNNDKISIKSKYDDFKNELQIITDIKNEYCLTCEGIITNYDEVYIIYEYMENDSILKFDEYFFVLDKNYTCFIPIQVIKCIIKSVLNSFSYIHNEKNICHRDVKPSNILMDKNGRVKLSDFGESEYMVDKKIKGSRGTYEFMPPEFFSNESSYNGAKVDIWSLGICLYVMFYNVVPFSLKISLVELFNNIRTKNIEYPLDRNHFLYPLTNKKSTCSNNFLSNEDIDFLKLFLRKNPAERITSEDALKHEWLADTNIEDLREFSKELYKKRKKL

[8] = target: Calcium-dependent protein kinase 4 (Plasmodium falciparum (isolate 3D7)) (UniProt Q8IBS5); assay: PfCDPK4 kinase inhibitors, biochemical, TCAMS library (AID 1159588; cut-off not given, nearly all actives have IC50 up to about 0.91 µM); details: recombinant PfCDPK4, Kinase-Glo ATP depletion luminescence
Calcium-dependent protein kinase 4 (Plasmodium falciparum (isolate 3D7)), sequence (Q8IBS5 whole entry, looked up): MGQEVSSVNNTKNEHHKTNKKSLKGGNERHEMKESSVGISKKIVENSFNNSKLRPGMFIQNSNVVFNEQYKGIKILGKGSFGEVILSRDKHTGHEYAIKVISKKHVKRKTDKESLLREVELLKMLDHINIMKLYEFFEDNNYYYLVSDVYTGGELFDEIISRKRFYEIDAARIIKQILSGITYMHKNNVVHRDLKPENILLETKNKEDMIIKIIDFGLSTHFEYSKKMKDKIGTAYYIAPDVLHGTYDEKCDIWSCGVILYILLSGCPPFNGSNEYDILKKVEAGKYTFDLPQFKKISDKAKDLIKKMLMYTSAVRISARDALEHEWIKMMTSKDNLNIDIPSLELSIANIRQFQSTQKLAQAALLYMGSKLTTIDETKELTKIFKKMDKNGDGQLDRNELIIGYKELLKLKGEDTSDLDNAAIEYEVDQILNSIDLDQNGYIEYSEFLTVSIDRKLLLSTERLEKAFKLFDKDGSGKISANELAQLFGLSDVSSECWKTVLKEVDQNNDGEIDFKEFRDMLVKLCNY

Cc1ccccc1C1CCN(C2CCC(NC(=O)c3ccc4c(c3)-c3nocc3C(C)O4)CC2)CC1 (stereo not given)
inactive: growth inhibition [1] 37% | inhibition [3] 4% | outcome [5] | outcome [6] | outcome [7] | outcome [8]
active: inhibition [2] 68% | growth inhibition [4] 88%

COC(=O)Nc1cc(C(F)(F)F)ccc1N1CCCC(NS(=O)(=O)c2ccc(C(C)(C)C)cc2)C1 (stereo not given)
inactive: inhibition [2] -8% | inhibition [3] -5% | outcome [5] | outcome [6] | outcome [7] | outcome [8]
active: growth inhibition [1] 90% | growth inhibition [4] 97%

O=S(=O)(c1cccc2cccnc12)N1CCN(C2CCCCC2)CC1
inactive: growth inhibition [1] 10% | inhibition [2] 15% | inhibition [3] 1% | outcome [5] | outcome [6] | outcome [7] | outcome [8]
active: growth inhibition [4] 96%

Cc1cc(NN=Cc2cccc([N+](=O)[O-])c2)c2cc(F)ccc2n1
inactive: inhibition [2] 3% | inhibition [3] -5% | outcome [5] | outcome [6] | outcome [7] | outcome [8]
active: growth inhibition [1] 99% | growth inhibition [4] 102%

Cc1ccc(NC(=O)c2c(C)noc2-c2snnc2C)cc1
inactive: inhibition [2] 1% | inhibition [3] 3% | outcome [5] | outcome [6] | outcome [7] | outcome [8]
active: growth inhibition [1] 71% | growth inhibition [4] 92%

CS(=O)(=O)N1CC2(CCN(CCC(NC(=O)NCc3ccccc3Cl)c3ccc(Cl)c(Cl)c3)CC2)c2ccccc21 (stereo not given)
inactive: inhibition [2] 12% | inhibition [3] -7% | outcome [5] | outcome [6] | outcome [7] | outcome [8]
active: growth inhibition [1] 98% | growth inhibition [4] 85%

O=C(Nc1cccc(-c2cccc(-c3nc4ccc(C(F)(F)F)cc4[nH]3)c2)c1)c1cnc[nH]1
inactive: inhibition [2] 14% | inhibition [3] 2% | outcome [5] | outcome [6] | outcome [7] | outcome [8]
active: growth inhibition [1] 100% | growth inhibition [4] 101%

CC(C)CN(C)c1ncnc2c1nc(-c1cncc(C#N)c1)n2CCNCc1ccccc1
inactive: growth inhibition [1] 2% | inhibition [2] 4% | inhibition [3] 0% | outcome [5] | outcome [6] | outcome [7] | outcome [8]
active: growth inhibition [4] 86%

O=C(/C=C/c1c[nH]c2ccccc12)NCCCCCN1CCC(c2c[nH]c3ccccc23)CC1
inactive: growth inhibition [1] 0% | inhibition [2] 20% | inhibition [3] 5% | outcome [5] | outcome [6] | outcome [7] | outcome [8]
active: growth inhibition [4] 96%

COc1ccc(C=C2SC(=N)N(c3ccccc3OC)C2=O)cc1
active: growth inhibition [1] 95% | growth inhibition [4] 97%
inactive: inhibition [2] 47% | inhibition [3] 3% | outcome [5] | outcome [6] | outcome [7] | outcome [8]

Cc1cc(N[C@@H](CC(C)C)C(=O)NCCc2ccccc2)nc(NCC2CCCCC2)n1
active: growth inhibition [1] 65% | growth inhibition [4] 97%
inactive: inhibition [2] 19% | inhibition [3] -1% | outcome [5] | outcome [6] | outcome [7] | outcome [8]

Cc1cc(Nc2ccc(O)cc2)nc2cccc(O)c12
active: growth inhibition [4] 99%
inactive: growth inhibition [1] 28% | inhibition [2] 22% | inhibition [3] -6% | outcome [5] | outcome [6] | outcome [7] | outcome [8]

COc1ccc(CC2(CO)CCN(Cc3ccc(O)c(Cl)c3)CC2)cc1
inactive: growth inhibition [1] 14% | inhibition [2] -6% | inhibition [3] -2% | outcome [5] | outcome [6] | outcome [7] | outcome [8]
active: growth inhibition [4] 98%

O=C(Nc1cccc([N+](=O)[O-])c1)Nc1ccc(Cl)c(C(F)(F)F)c1
inactive: inhibition [2] 15% | inhibition [3] 6% | outcome [5] | outcome [6] | outcome [7] | outcome [8]
active: growth inhibition [1] 87% | growth inhibition [4] 96%

CC(C)CCN(Cc1cncn1Cc1cccc(Cl)c1)C(=O)c1cncc(-c2ccccc2)c1
inactive: growth inhibition [1] -1% | inhibition [2] 9% | inhibition [3] -2% | outcome [5] | outcome [6] | outcome [7] | outcome [8]
active: growth inhibition [4] 99%

COc1ccc(/C=C/C(=O)Nc2ccc(-c3ccncc3)cc2)cc1CCCN(C)C
inactive: inhibition [2] 3% | inhibition [3] 1% | outcome [5] | outcome [6] | outcome [7] | outcome [8]
active: growth inhibition [1] 86% | growth inhibition [4] 102%

COc1ccc2nc(C)cc(NN=Cc3ccccc3F)c2c1
inactive: inhibition [2] 3% | inhibition [3] -4% | outcome [5] | outcome [6] | outcome [7] | outcome [8]
active: growth inhibition [1] 100% | growth inhibition [4] 100%

OC(CNC1CCCCC1)Cn1c2ccccc2c2ccccc21 (stereo not given)
active: growth inhibition [1] 92% | growth inhibition [4] 97%
inactive: inhibition [2] 11% | inhibition [3] 0% | outcome [5] | outcome [6] | outcome [7] | outcome [8]

COc1ccc(-c2cc3nc4c(c(NCCCn5ccnc5)n3n2)CCCC4)cc1
active: growth inhibition [1] 74% | growth inhibition [4] 95%
inactive: inhibition [2] 5% | inhibition [3] -2% | outcome [5] | outcome [6] | outcome [7] | outcome [8]

Cc1nnc2c(N(C(=O)NCCc3ccccc3)C(=O)NCCc3ccccc3)cc3cc(Cl)ccc3n12
active: growth inhibition [4] 91%
inactive: growth inhibition [1] 34% | inhibition [2] 0% | inhibition [3] -5% | outcome [5] | outcome [6] | outcome [7] | outcome [8]

C[C@H](CNc1ccnc(Nc2ccc3[nH]c(=O)[nH]c3c2)n1)c1ccccc1
active: inhibition [2] 61% | growth inhibition [4] 100%
inactive: growth inhibition [1] -5% | inhibition [3] -2% | outcome [5] | outcome [6] | outcome [7] | outcome [8]

COc1ccc2nccc([C@@H](O)CN3CCC(NCc4ccc5c(c4)NC(=O)CS5)CC3)c2n1
active: growth inhibition [4] 101%
inactive: growth inhibition [1] 34% | inhibition [2] 1% | inhibition [3] -3% | outcome [5] | outcome [6] | outcome [7] | outcome [8]

CCN(CC)S(=O)(=O)c1ccc(C(C)NC(=O)c2ccccc2COc2ccccc2)cc1 (stereo not given)
inactive: inhibition [2] -3% | inhibition [3] 4% | outcome [5] | outcome [6] | outcome [7] | outcome [8]
active: growth inhibition [1] 89% | growth inhibition [4] 100%

O=C(NCc1ccccc1)Nc1cccc(-c2cccc(-c3nc4ccc(C(F)(F)F)cc4[nH]3)c2)c1
inactive: growth inhibition [1] 30% | inhibition [3] 0% | outcome [5] | outcome [6] | outcome [7] | outcome [8]
active: inhibition [2] 56% | growth inhibition [4] 95%

COc1cc2nc(-c3ccc(Br)cc3)cc(N)c2cc1OC
inactive: inhibition [3] -3% | outcome [5] | outcome [6] | outcome [7] | outcome [8]
active: growth inhibition [1] 69% | inhibition [2] 90% | growth inhibition [4] 98%

CC(C)N1CCC(NC(=O)N2CCCN(c3ncnc4cc(-c5ccccc5)sc34)CC2)CC1
active: growth inhibition [4] 87%
inactive: growth inhibition [1] 11% | inhibition [2] 31% | inhibition [3] -4% | outcome [5] | outcome [6] | outcome [7] | outcome [8]

CN(C)CCNCc1ncsc1-c1ccc2c(Nc3ccc(F)cc3Cl)ccnc2c1
active: growth inhibition [1] 95% | growth inhibition [4] 100%
inactive: inhibition [2] -1% | inhibition [3] 0% | outcome [5] | outcome [6] | outcome [7] | outcome [8]

COc1cc(CNC[C@@H](O)[C@H](Cc2ccccc2)NC(=O)c2cc(C3CCCC3)cc(N3CCCS3(=O)=O)c2)cc(OC)c1
inactive: inhibition [2] 31% | inhibition [3] 2% | outcome [5] | outcome [6] | outcome [7] | outcome [8]
active: growth inhibition [1] 94% | growth inhibition [4] 95%

CS(=O)(=O)N1CC2(CCN(CCC(NC(=O)NCc3ccc(Cl)c(Cl)c3)c3ccc(Cl)c(Cl)c3)CC2)c2ccccc21 (stereo not given)
active: growth inhibition [1] 59% | growth inhibition [4] 89%
inactive: inhibition [2] 19% | inhibition [3] -8% | outcome [5] | outcome [6] | outcome [7] | outcome [8]

CN(CC(=O)Nc1cc(C(F)(F)F)ccc1-n1cncn1)Cc1nc2ccccc2s1
inactive: inhibition [2] 3% | inhibition [3] 0% | outcome [5] | outcome [6] | outcome [7] | outcome [8]
active: growth inhibition [1] 64% | growth inhibition [4] 87%

Cc1cc(OCC2CCN(c3ncc(C(=O)Nc4ccccc4)cc3Cl)CC2)ccc1F
active: growth inhibition [1] 87% | growth inhibition [4] 91%
inactive: inhibition [2] 27% | inhibition [3] -2% | outcome [5] | outcome [6] | outcome [7] | outcome [8]

COc1ccc2nccc(NN=Cc3ccccc3)c2c1
active: growth inhibition [1] 99% | growth inhibition [4] 101%
inactive: inhibition [2] -2% | inhibition [3] -1% | outcome [5] | outcome [6] | outcome [7] | outcome [8]

NCc1ccc(CNCc2ccc(-c3ccc(-c4nc5ccc(F)cc5[nH]4)cc3)cc2)cc1
active: growth inhibition [1] 99% | growth inhibition [4] 100%
inactive: inhibition [2] 12% | inhibition [3] -3% | outcome [5] | outcome [6] | outcome [7] | outcome [8]

COc1cc(NC(=O)c2ccc(-c3ccc(C(C)=O)cc3)s2)ccc1OCCN1CCCC1
active: growth inhibition [1] 63% | growth inhibition [4] 100%
inactive: inhibition [2] 31% | inhibition [3] 3% | outcome [5] | outcome [6] | outcome [7] | outcome [8]

Cc1cc(OCCCN2CCC(NS(=O)(=O)c3ccc(Cl)c(Cl)c3)CC2)c2ccccc2n1
inactive: growth inhibition [1] 35% | inhibition [2] 11% | inhibition [3] 1% | outcome [5] | outcome [6] | outcome [7] | outcome [8]
active: growth inhibition [4] 96%

CC(C)(C)COC(=O)c1ccc(NC(=O)N[C@@H](Cc2ccc(O)cc2)C(=O)NC2CCN(Cc3ccc(O)cc3)C2)cc1 (stereo not given in full)
active: growth inhibition [4] 94%
inactive: growth inhibition [1] 21% | inhibition [2] 3% | inhibition [3] -1% | outcome [5] | outcome [6] | outcome [7] | outcome [8]

CN1CCC(NCc2ccc(S(=O)(=O)Nc3ccc(Oc4cccc(Cl)c4)cc3)cc2)CC1
inactive: growth inhibition [1] 5% | inhibition [2] 47% | inhibition [3] 0% | outcome [5] | outcome [6] | outcome [7] | outcome [8]
active: growth inhibition [4] 99%

CC1SC(=S)NC1C(=O)O (stereo not given)
active: growth inhibition [4] 94%
inactive: growth inhibition [1] -1% | inhibition [2] 3% | inhibition [3] 0% | outcome [5] | outcome [6] | outcome [7] | outcome [8]

O=S(=O)(c1c(Cl)cc(Cl)cc1Cl)N1CCCCC(c2ccc(Cl)cc2)=N1
active: growth inhibition [1] 93% | growth inhibition [4] 95%
inactive: inhibition [2] 11% | inhibition [3] 3% | outcome [5] | outcome [6] | outcome [7] | outcome [8]

Cc1cc(NCC(C)C)c2[nH]nc(-c3ccccc3)c2n1
active: growth inhibition [4] 99%
inactive: growth inhibition [1] 30% | inhibition [2] 9% | inhibition [3] 2% | outcome [5] | outcome [6] | outcome [7] | outcome [8]
